Test [1] in a line: Primary qHTS for small molecule stabilizers of the endoplasmic reticulum resident proteome: Secreted ER Calcium Modulated Protein (SERCaMP) assay (AID 1508630). In outline:
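GLuc-SERCaMP-expressing SH-SY5Y cells, pretreated 16 h with compound, are challenged with thapsigargin to empty ER calcium stores; after 4 h, coelenterazine is added directly to the medium and luminescence is imaged.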
(In general: qHTS replaces the single test concentration by a dilution series.)

Test [2] in a line: A High-Content qHTS Against Drug Library for the Identification of Small Molecules that Inhibit DYT1 Early Onset Primary Dystonia-Associated Cell Pathology (AID 1645839; calls by dose curve; further: series mostly up to about 46 µM). The gist of the method:
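Flp-In T-REx 293 cells with tetracycline-inducible EGFP-delE hTOR1A (WT EGFP-hTOR1A as reference), 800 cells/well; compound added with tetracycline, 48 h at 37 C. Fixed, permeabilized cells imaged; %pathology (punctate TorsinA) primary, cell count counterscreen.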

A further test addresses Papain (Carica papaya) (UniProt P00784). The test can be described thus: Primary qHTS assay for inhibitors of the protease papain (AID 1645873).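 Further: papain turnover of Z-FR-AMC read as the AMC fluorescence gain over 10 min.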 Further: potency means the concentration at half of the fitted maximal effect.
A short description of test [3]: Primary qHTS for inhibitors of nuclear receptor binding SET domain protein 2 (NSD2) in an isogenic RCH-ACV NSD2 p.E1099K mutant (9B) (AID 1645876). Further: nearly all actives have a fitted effect of over 70% in size. Further: potency means the concentration at half of the fitted maximal effect.
A short description of test [4]: Primary qHTS for inhibitors of nuclear receptor binding SET domain protein 2 (NSD2) in an RCH-ACV wild type WT cells (2C) (AID 1645877). Further: nearly all actives have a fitted effect of over 70% in size. Further: potency means the concentration at half of the fitted maximal effect.
Test [5] addresses Cytochrome P450 2C9 (Homo sapiens) (UniProt P11712). The test can be described thus: Cytochrome P450 family 2 subfamily C member 9 (CYP2C9) small molecule antagonists: luciferase biochemical (cell-free) qHTS assay (AID 1645842; active means well fitted curve in the direction sought with a large enough effect in the repeat runs; an effect the other way counts as inactive or inconclusive; further: nearly all actives have a fitted effect of over 55% in size; further: potency means the concentration at half of the fitted maximal effect). In outline: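 Luminescence, after 20 min with luciferin detection reagent, reflected CYP2C9 turnover during a 1 h NADPH-driven reaction at 37C. Enzyme-substrate mix contained 0.4% bovine serum albumin and was preincubated with compound 10 min at room temperature.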

For test [6], the target named is Cytochrome P450 2D6 (Homo sapiens) (UniProt P10635). In words: Cytochrome P450 family 2 subfamily D member 6 (CYP2D6) small molecule antagonists: luciferase biochemical (cell-free) qHTS assay (AID 1645840; active means well fitted curve in the direction sought with a large enough effect in the repeat runs; an effect the other way counts as inactive or inconclusive; further: series mostly up to about 57 µM; nearly all actives have a fitted effect of over 55% in size). In outline: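 P450-Glo luminescent screen: recombinant CYP2D6 enzyme–proluciferin substrate mix preincubated with compound 10 min at room temperature, then NADPH regeneration added for 1 h at room temperature. Detection reagent added for 20 min; luciferin light read as relative luminescence units.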

Several values for one entry are separate records, joined by “and”; a condition that tells them apart may be missing. Equal entries are not always repeated. Inconclusive results are not listed. Activity calls are given as the source filed them. Unless noted, the call rests on the fitted dose curve; in most records, active means well fitted curve in the direction sought with a large enough effect; inconclusive means small, poorly fitted or top-dose-only effect, or another doubt; inactive means no such curve, though single readings can be large; an effect the other way counts as inactive or inconclusive.

Chain of Papain (Carica papaya) (P00784 whole entry, looked up, the tested form may be a part): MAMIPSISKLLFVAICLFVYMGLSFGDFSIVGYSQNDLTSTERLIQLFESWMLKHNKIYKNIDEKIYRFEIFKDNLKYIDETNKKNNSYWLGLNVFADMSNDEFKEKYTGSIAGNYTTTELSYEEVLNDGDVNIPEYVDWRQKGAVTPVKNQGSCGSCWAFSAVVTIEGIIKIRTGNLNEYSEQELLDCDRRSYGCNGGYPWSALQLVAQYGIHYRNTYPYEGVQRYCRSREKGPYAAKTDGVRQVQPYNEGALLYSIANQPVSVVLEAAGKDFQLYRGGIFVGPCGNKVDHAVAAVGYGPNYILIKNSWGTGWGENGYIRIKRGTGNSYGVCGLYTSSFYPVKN
Chain of Cytochrome P450 2C9 (Homo sapiens) (P11712 whole entry, looked up): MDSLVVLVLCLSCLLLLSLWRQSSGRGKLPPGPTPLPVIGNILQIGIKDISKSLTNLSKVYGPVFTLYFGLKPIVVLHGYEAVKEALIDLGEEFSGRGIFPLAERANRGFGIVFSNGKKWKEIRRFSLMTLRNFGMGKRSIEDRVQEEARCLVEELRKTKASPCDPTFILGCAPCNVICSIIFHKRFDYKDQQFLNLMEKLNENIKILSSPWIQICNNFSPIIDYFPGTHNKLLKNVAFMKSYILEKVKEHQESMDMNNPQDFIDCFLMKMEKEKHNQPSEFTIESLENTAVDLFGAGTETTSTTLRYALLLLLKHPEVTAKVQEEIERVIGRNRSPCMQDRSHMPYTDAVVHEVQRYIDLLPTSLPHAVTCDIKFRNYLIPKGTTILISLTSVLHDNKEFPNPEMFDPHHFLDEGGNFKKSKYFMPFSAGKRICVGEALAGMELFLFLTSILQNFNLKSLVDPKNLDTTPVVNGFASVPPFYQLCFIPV
Chain of Cytochrome P450 2D6 (Homo sapiens) (P10635 whole entry, looked up): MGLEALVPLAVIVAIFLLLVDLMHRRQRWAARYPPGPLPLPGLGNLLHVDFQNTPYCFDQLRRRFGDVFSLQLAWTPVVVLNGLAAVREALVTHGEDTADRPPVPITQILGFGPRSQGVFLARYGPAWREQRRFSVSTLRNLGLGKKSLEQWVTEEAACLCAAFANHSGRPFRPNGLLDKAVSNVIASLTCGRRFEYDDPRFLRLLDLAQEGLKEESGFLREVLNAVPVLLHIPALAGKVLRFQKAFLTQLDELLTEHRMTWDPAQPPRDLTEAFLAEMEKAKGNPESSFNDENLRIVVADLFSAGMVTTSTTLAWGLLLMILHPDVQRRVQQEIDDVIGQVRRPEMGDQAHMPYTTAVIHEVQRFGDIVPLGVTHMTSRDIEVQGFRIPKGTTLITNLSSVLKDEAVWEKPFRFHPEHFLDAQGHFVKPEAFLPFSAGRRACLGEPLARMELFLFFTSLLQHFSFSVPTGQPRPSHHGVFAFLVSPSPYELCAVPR

Consider `O=C(c1ccc(F)cc1)C1CCN(CCn2c(=O)[nH]c3ccccc3c2=O)CC1`, for which the Potency result (in test [1]; in test [2]; with Papain (Carica papaya); in test [3]; in test [4]) was “inactive” each time.
Turning to `O=C(C1CCCCC1)N1CC(=O)N2CCc3ccccc3C2C1` (centres undefined), the Potency entry (in test [1]; in test [2]; in test [5]; with Papain (Carica papaya); in test [3]; in test [4]) was “inactive” throughout.
As for `NS(=O)(=O)c1cc2c(cc1Cl)NCNS2(=O)=O`, the Potency result (in test [1]; in test [2]; in test [5]; in the test with Papain (Carica papaya); in test [3]; in test [4]) was “inactive” throughout.
Regarding `CC1(C)O[C@H]2CC(=O)OC[C@]23[C@H]2CC[C@@]4(C)[C@H](c5ccoc5)OC(=O)[C@H]5O[C@]54[C@]2(C)C(=O)C[C@@H]13`, the Potency entry in test [1], in test [2], in test [5], in test [3] and in test [4] was “inactive” throughout.
`COc1cc2c(c(OC)c1OC)-c1ccc(OC)c(=O)cc1[C@@H](NC(C)=O)CC2`: the Potency result (in test [1]; in test [2]; in test [5]; in the test with Papain (Carica papaya)) was “inactive” throughout. Moreover, the Potency in test [3] is 33.5 nM (active) and 33.2 nM (active); in test [4] it was 15 nM (active) and 26.3 nM (active).
On to `CC[C@@]1(O)C(=O)OCc2c1cc1n(c2=O)Cc2cc3c(CN(C)C)c(O)ccc3nc2-1`, for which the Potency result in test [1], in test [2] and in test [5] was “inactive” throughout. Moreover, the Potency with Papain (Carica papaya) is 28.2 µM (active); in test [3], 16.8 nM (active) and 57.8 nM (active); in test [4], 10.6 nM (active) and 23 nM (active).
With `CCOC(=O)C(C)(C)Oc1ccc(Cl)cc1`, the Potency result (in test [1]; in test [2]; with Papain (Carica papaya); in test [3]; in test [4]) was “inactive” each time.
Consider `O=C1c2c(O)ccc(O)c2C(=O)c2c(NCCNCCO)ccc(NCCNCCO)c21`, for which the Potency entry (in test [1]; in test [2]; with Papain (Carica papaya)) was “inactive” each time. The Potency in test [3] is 0.186 µM (active); in test [4] it was 132 nM (active).
Consider `CC(=O)OCC(CCn1cnc2cnc(N)nc21)COC(C)=O`, for which the Potency result (in test [1]; in test [2]; in test [5]; in the test with Papain (Carica papaya); in test [3]; in test [4]) was “inactive” each time.
As to `COc1ccc(C2CNC(=O)C2)cc1OC1CCCC1` (centres undefined), the Potency result (in test [1]; in test [2]; in test [5]; with Papain (Carica papaya); in test [3]; in test [4]) was “inactive” each time.
`C[C@](N)(Cc1ccc(O)c(O)c1)C(=O)O`: the Potency result (in test [1]; in test [2]; in test [5]; with Papain (Carica papaya); in test [3]; in test [4]) was “inactive” each time.
Regarding `NC(CO)C(=O)NNCc1ccc(O)c(O)c1O` (centres undefined), the Potency entry (in test [1]; in test [2]; with Papain (Carica papaya)) was “inactive” throughout. Further, the Potency in test [3] was 26.3 µM (active).
Take `O=c1c(-c2ccc(O)cc2)coc2cc(O)cc(O)c12`: the Potency entry (in test [1]; in test [2]; in test [5]; in the test with Papain (Carica papaya)) was “inactive” each time. The Potency was 11.9 µM (active) and 13.5 µM (active) in test [3]; 11.9 µM (active) and 10.8 µM (active) in test [4].
Regarding `COc1ccccc1OCC(O)CN1CCN(CC(=O)Nc2c(C)cccc2C)CC1` (centres undefined), the Potency entry (in test [1]; in test [2]; in the test with Papain (Carica papaya); in test [3]; in test [4]) was “inactive” in each case.
For `Nc1c2c(nc3ccccc13)CCCC2`, the Potency entry in test [1], in test [2], in test [5], in test [3] and in test [4] was “inactive” in each case.
Turning to `O=C1N(c2ccccc2)c2ccccc2C1(Cc1ccncc1)Cc1ccncc1`, the Potency result (in test [1]; in test [2]; with Papain (Carica papaya); in test [3]; in test [4]) was “inactive” in each case. Moreover, the Potency in test [5] was 2.19 µM (active).
Turning to `CC(COc1ccccc1)N(CCCl)Cc1ccccc1` (centres undefined), the Potency entry in test [1], in test [2], in test [3] and in test [4] was “inactive” in each case. In addition, in test [5], the Potency is 12.1 µM (active).
`COc1ccc2[nH]cc(CCNC(C)=O)c2c1`: the Potency entry (in test [1]; in test [2]; in test [5]; with Papain (Carica papaya); in test [3]; in test [4]) was “inactive” in each case.
In the case of `Nc1nnc(-c2cccc(Cl)c2Cl)c(N)n1`, the Potency result (in test [1]; in test [2]; in test [5]; in the test with Papain (Carica papaya); in test [3]; in test [4]) was “inactive” throughout.
Regarding `C[C@H]1c2cccc(O)c2C(O)=C2C(=O)[C@]3(O)C(O)=C(C(N)=O)C(=O)[C@@H](N(C)C)[C@@H]3[C@@H](O)[C@@H]21`, the Potency result in test [1], in test [2] and in test [5] was “inactive” throughout. The values for the Potency (with Papain (Carica papaya); in test [3]; in test [4]) were 22.4 µM (active), 23.5 µM (active) and 9340 nM (active), respectively.
On to `CCc1cccc2c3c([nH]c12)C(CC)(CC(=O)O)OCC3` (centres undefined), for which the Potency result (in test [1]; in test [2]; in the test with Papain (Carica papaya); in test [3]; in test [4]) was “inactive” each time. For the same compound, the Potency in test [5] was 18.2 µM (active).
As to `NC(=O)OCC(COC(N)=O)c1ccccc1`, the Potency result (in test [1]; in test [2]; in test [5]; with Papain (Carica papaya); in test [3]; in test [4]) was “inactive” in each case.
For `COc1ccc2c(c1)c(CC(=O)O)c(C)n2C(=O)c1ccc(Cl)cc1`, the Potency result (in test [1]; in test [6]; with Papain (Carica papaya); in test [3]; in test [4]) was “inactive” in each case. For the same compound, in test [5], the Potency was 11 µM (active).

Values taken from PubChem BioAssay (NCATS).
